Data as given in PubChem BioAssay (Tox21).
“And” between values parts separate entries of the source, which are not always exact repeats. Equal values may be shown once. Results filed as inconclusive are left out. Entries that show only a call come without a potency. A number with no mark means an inactive call. The source made the active and inactive calls. Calls follow the shape of the dose curve; as a rule, active = well fitted activation curve with a large enough effect in the repeat runs; inconclusive = weak or mixed curves; inactive = no such curve, though single readings can be large or run the other way.

assay: qHTS assay for small molecules that induce genotoxicity in human embryonic kidney cells expressing luciferase-tagged ATAD5 (AID 651632); conditions: HEK293T ATAD5-luciferase induction, 16 h; series mostly up to 83.3 µM; activation: at the top concentration; also: nearly all actives have a fitted effect of over 15% in size
From the text: U.S. Tox21 Program National Center for Advancing Translational Sciences [NCATS] NIH Chemical Genomics Center [NCGC] U.S. Environmental Protection Agency [EPA] National Institutes of Environmental Health Sciences [NIEHS] National Toxicology Program [NTP] U.S. Food and Drug Administration [FDA] Tox21 Assay Overview: As cancer cells divide rapidly and during every cell division they need to duplicate their genome by DNA replication. The failure to do so results in the cancer cell death. Based on this concept, many chemotherapeutic agents were developed but have limitations such as low efficacy and severe side effects etc. A new cell based assay was developed to find the compounds that effectively block DNA replication either by directly damaging DNA or by inhibiting other cellular mechanisms. Enhanced Level of Genome Instability Gene 1 (ELG1; human ATAD5) protein levels increase in response to various types of DNA damage. Using a luciferase reporter-gene tagged with ATAD5, a cell-based assay [developed by Kyungjae Myung, NHGRI, NIH] was used to measure the induction of ATAD5 in human embryonic kidney cells (HEK293T). So, increase in luciferase activity can be used to identify the compounds that cause genetic stress.
Tox21 Assay Protocol Summary: For genotoxicity screening, 2,000 cells in 5 uL/well were dispensed into white, solid-bottom 1536-well plates using a Multidrop Combi (Thermo Scientific) dispenser. Following transfer of 23 nL compound or DMSO vehicle by a pin tool, the plates were incubated 16 hr at 37C and 5% CO2. 5 ul Amplite (AAT Bioquest, Inc.) was then added to each plate and following 30 min incubation at room temperature, luciferase activity was quantified on a ViewLux CCD-based plate reader.
Potency is read from the fitted curve at half-maximal effect.

Structure (SMILES)	Potency	activation [%]
O=C(O)c1ccccc1	inactive	
CCCc1cc(=O)[nH]c(=S)[nH]1	inactive	
CN(N=O)C(=O)N[C@@H]1[C@@H](O)[C@H](O)[C@@H](CO)O[C@@H]1O	inactive	
CN1[C@@H]2CC(OC(=O)[C@H](CO)c3ccccc3)C[C@H]1[C@@H]1O[C@@H]12 (stereo not given in full)	inactive	
NS(=O)(=O)O	inactive	
C=C(C)C(=O)OCC(C)O (stereo not given)	inactive	
O=C1O[C@H]([C@@H](O)CO)C(O)=C1O	inactive	
O=C(O)CC(O)C(=O)O (stereo not given)	inactive	
O=C1NC(=O)C(c2ccccc2)(c2ccccc2)N1	inactive	
O=c1[nH]cc(F)c(=O)[nH]1	7.5 µM (active) and 10.1 µM (active)	
C1=CC2C3C=CC(C3)C2C1 (stereo not given)		3.62
CCCCCCc1ccc(O)cc1O	inactive	
Cc1c(C(=O)O)c(O)cc2c1C(=O)c1c(O)c([C@@H]3O[C@H](CO)[C@@H](O)[C@H](O)[C@H]3O)c(O)c(O)c1C2=O	inactive	
Cc1ncc([N+](=O)[O-])n1CCO	inactive	
CC(=O)C(=O)O	inactive	
Cc1cc(=O)oc2cc(O)ccc12	inactive	
Nc1ccc(O)c([N+](=O)[O-])c1		-4.12
Cc1cccc(C)c1	inactive	
CN[C@H]1CC[C@@H](c2ccc(Cl)c(Cl)c2)c2ccccc21		-12.2
CCOc1ccc(NC(C)=O)cc1	inactive	

Structure (SMILES)	Potency	activation [%]
CCCCCCCCCCCCCCCC[N+](C)(C)Cc1ccccc1	inactive	
CS(=O)(=O)OCCCCOS(C)(=O)=O	inactive	
CC(O)(P(=O)(O)O)P(=O)(O)O	inactive	
CCCCCCCCCCCC[N+](C)(C)Cc1ccccc1	inactive	
CN1CCc2cccc3c2[C@H]1Cc1ccc(O)c(O)c1-3	inactive	
Nc1c2c(nc3ccccc13)CCCC2	inactive	
Nc1c(N=Nc2ccc(-c3ccc(N=Nc4cc(S(=O)(=O)O)c5ccccc5c4N)cc3)cc2)cc(S(=O)(=O)O)c2ccccc12	inactive	
O=C1OC2(c3ccccc31)c1cc(Br)c(O)c(Br)c1Oc1c2cc(Br)c(O)c1Br	inactive	
NS(=O)(=O)c1cc2c(cc1Cl)NCNS2(=O)=O	inactive	
CN(C)C(=O)Nc1ccc(Cl)c(Cl)c1	inactive	
O=c1[nH]cnc2c1ncn2[C@H]1CC[C@@H](CO)O1	inactive	
CCN(CC)C(=O)c1cccc(C)c1	inactive	
Cc1cn([C@H]2C=C[C@@H](CO)O2)c(=O)[nH]c1=O	inactive	
O=S1(=O)OC(c2ccc(O)cc2)(c2ccc(O)cc2)c2ccccc21	inactive	
CC(=O)CCC(=O)O	inactive	
C[C@](N)(Cc1ccc(O)c(O)c1)C(=O)O	inactive	
O=C1c2c(O)cccc2Cc2cccc(O)c21	inactive	
C=CCc1ccc(O)c(OC)c1	inactive	
OC[C@H]1O[C@H](O[C@]2(CCl)O[C@H](CCl)[C@@H](O)[C@@H]2O)[C@H](O)[C@@H](O)[C@H]1Cl	inactive	
CN(C)C(=S)SC(=S)N(C)C	inactive	
